# Source: PubChem BioAssay (NCATS)
# Inconclusive results are not listed. Active and inactive are the calls of the source. Calls follow the shape of the dose curve; as a rule, active = well fitted curve in the direction sought with a large enough effect; inconclusive = small, poorly fitted or top-dose-only effect, or another doubt; inactive = no such curve, though single readings can be large; an effect the other way counts as inactive or inconclusive.
# Experiment: Primary qHTS for inhibitors of nuclear receptor binding SET domain protein 2 (NSD2) in an isogenic RCH-ACV NSD2 p.E1099K mutant (9B) (AID 1645876)
# Conditions: RCH-ACV NSD2 E1099K (9B) viability, CellTiter-Glo, 72 h; series mostly up to 44.9 µM; activity change, negative = viability loss: at the top concentration
# % is scaled to controls: 0 for no effect and ±100 for the full control effect; potency is read from the fitted curve at half-maximal effect.
# Also: nearly all actives have a fitted effect of over 70% in size.
SMILES,"activity change, negative = viability loss",outcome,Potency
CCOC(=O)c1ccc(OCCC2CCN(c3ccc(C)nn3)CC2)cc1,-15.7% (inactive),–,–
CC(C)Oc1ccc(-c2cnc3c(-c4ccnc5ccccc45)cnn3c2)cc1,–,inactive,–
O=C(Nc1ncc([N+](=O)[O-])s1)c1ccccc1O,-16.3% (inactive),–,–
CCS(=O)c1nc(-c2cccc(OCc3ccccc3)c2)cc(C(F)(F)F)n1 (stereo not given),–,–,5.15 µM (active)
CC1CCCC(O)CC(=O)c2c(O)cc(O)cc2CC(=O)O1 (stereo not given),–,–,8.01 µM (active)
O=C(NCCCN1CCOCC1)c1cnn2c(-c3ccccc3)cc(-c3ccccc3)nc12,1.77% (inactive),–,–
Cc1cc2occ(CN(C)CCN(C)Cc3cn(-c4cccc(C(F)(F)F)c4)c4ccccc34)c(=O)c2cc1C,–,–,7.28 µM (active)
Cn1c(=O)c(F)c(Nc2ccc(I)cc2F)c2c(=O)n(CC(O)CO)cnc21 (stereo not given),–,–,23 µM (active)
COc1ccnc(CS(=O)c2nc3cc(OC(F)F)ccc3[nH]2)c1OC (stereo not given),-23.4% (inactive),–,–
C=CC(=O)Nc1cccc(Nc2nc(Nc3ccc(OCCOC)cc3)ncc2F)c1,–,–,3.72 µM (active)
C=C(C)[C@@H]1CC=C(COC(=O)NC(=O)c2ncn3c(=O)n(C)nnc23)CC1,-23.6% (inactive),–,–
COc1ccccc1S(=O)(=O)Nc1ccc2c(c1)CN(C)C(=O)N2,–,–,1.83 µM (active)

# Experiment: Primary qHTS for inhibitors of nuclear receptor binding SET domain protein 2 (NSD2) in an RCH-ACV wild type WT cells (2C) (AID 1645877)
# Conditions: RCH-ACV (leukaemia line) NSD2 WT (2C) viability, CellTiter-Glo, 72 h; series mostly up to 44.9 µM; activity change, negative = cell killing: at the top concentration
SMILES,Potency,"activity change, negative = cell killing",outcome
COC(=O)N1CCC(n2ncc3c(N4CCOCC4)nc(-c4ccc(NC(=O)NC5CC5)cc4)nc32)CC1,0.115 µM (active),–,–
CC1=C(C(=O)OC2CCCCC2)C(c2ccc([N+](=O)[O-])cc2)C2=C(CC(C)(C)CC2=O)N1 (stereo not given),–,-26.2% (inactive),–
CCOc1ccc(Cc2nc(-c3c(C)nc4ccccn34)cs2)cc1,0.183 µM (active),–,–
CCCC1(CCC)CCC2(CCN(CCCN(CC)CC)C2)CC1,2.09 µM (active),–,–
CNc1ccc([N+](=O)[O-])c(Nc2ccc3[nH]ncc3c2)n1,7.28 µM (active),–,–
O=C(Nc1ccc(Cl)cc1)C1CCCN(C(=O)c2cccc(-c3ccco3)c2)C1 (stereo not given),23 µM (active),–,–
Cc1c(OCc2cccc(-c3ccc(C(=O)O)cc3)c2)cc2c(c1C)C(=O)C(C1CCCC1)C2 (stereo not given),–,3.36% (inactive),–
CCOC(=O)c1ccc(OCCC2CCN(c3ccc(C)nn3)CC2)cc1,–,-10.5% (inactive),–
CC(C)Oc1ccc(-c2cnc3c(-c4ccnc5ccccc45)cnn3c2)cc1,–,–,inactive
CCS(=O)c1nc(-c2cccc(OCc3ccccc3)c2)cc(C(F)(F)F)n1 (stereo not given),3.25 µM (active),–,–
O=C([C@@H]1CCCN(c2ccc3[nH]c(C4(n5cc(Cl)cn5)CC4)nc3n2)C1)N1CCCC1,–,-47.7% (inactive),–
CC1CCCC(O)CC(=O)c2c(O)cc(O)cc2CC(=O)O1 (stereo not given),5.05 µM (active),–,–
O=C(NCCCN1CCOCC1)c1cnn2c(-c3ccccc3)cc(-c3ccccc3)nc12,–,-20.3% (inactive),–
Cc1cc2occ(CN(C)CCN(C)Cc3cn(-c4cccc(C(F)(F)F)c4)c4ccccc34)c(=O)c2cc1C,7.28 µM (active),–,–
Cn1c(=O)c(F)c(Nc2ccc(I)cc2F)c2c(=O)n(CC(O)CO)cnc21 (stereo not given),23.1 µM (active),–,–
COc1ccnc(CS(=O)c2nc3cc(OC(F)F)ccc3[nH]2)c1OC (stereo not given),–,-27.4% (inactive),–
C=CC(=O)Nc1cccc(Nc2nc(Nc3ccc(OCCOC)cc3)ncc2F)c1,3.72 µM (active),–,–
COc1ccccc1S(=O)(=O)Nc1ccc2c(c1)CN(C)C(=O)N2,1.63 µM (active),–,–
